Measurements: PubChem BioAssay AID1159580 (chemical genetic matrix, 2015)
“And” between values parts separate entries of the source, which are not always exact repeats. Equal values may be shown once. The whole screen tested about 5,500 compounds, of which about 2,000 (36%) were called active. About 18% were inconclusive and are not listed. No stated cut-off is given here; in the data, active means normalized growth mostly below about 0.91 (no sharp cut-off); inconclusive means no clear call, values can overlap the other calls; inactive means mostly above about 0.92. This is one part of the list.

Test: chemical genetic growth profiling, strain panel (AID 1159580);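 further: tested at 20 µM; growth read once vehicle control cultures reached saturation at 30 °C; 1 = growth at the plate median or of vehicle wells; lower values mean less growth of the strain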
Conditions: S. cerevisiae deletion strains, growth OD

Measured: normalized growth

Cc1cc(C(C)(C)C)c(O)c(C(C)(C)C)c1
active: locus YDR195W, strain ref2 0.845
inactive: locus YAL013W, strain DEP1, hits give low values 0.985 | locus YAL021C, strain ccr4, hits give low values 1.04 | locus YAL026C, strain drs2, hits give low values 0.956 | locus YAL030W, strain snc1, hits give low values 0.99 | locus YBL061C, strain skt5, hits give low values 0.943 | locus YBR009C, strain hhf1, hits give low values 0.91 | locus YBR021W, strain FUR4, hits give low values 0.997 | locus YBR023C, strain chs3, hits give low values 0.984 | locus YBR171W, strain sec66, hits give low values 0.979 | locus YBR229C, strain ROT2, hits give low values 0.964 | locus YBR231C, strain swc5, hits give low values 0.921 | locus YBR279W, strain paf1, hits give low values 0.996 | locus YCL011C, strain gbp2, hits give low values 0.917 | locus YCL016C, strain dcc1, hits give low values 0.983 | locus YCL029C, strain bik1, hits give low values 0.983 | locus YCL061C, strain MRC1, hits give low values 0.991 | locus YCL069W, strain vba3, hits give low values 0.99 | locus YCR088W, strain abp1, hits give low values 0.976 | locus YDL005C, strain med2, hits give low values 0.975 | locus YDL035C, strain GPR1, hits give low values 0.947 | locus YDL040C, strain nat1, hits give low values 0.978 | locus YDL074C, strain BRE1, hits give low values 0.816 | locus YDL101C, strain DUN1, hits give low values 0.96 | locus YDL134C, strain PPH21, hits give low values 0.972 | locus YDL185W, strain tfp1, hits give low values 0.962 | locus YDL192W, strain arf1, hits give low values 0.969 | locus YDR001C, strain nth1, hits give low values 0.978 | locus YDR069C, strain doa4, hits give low values 0.963 | locus YDR101C, strain arx1, hits give low values 0.977 | locus YDR137W, strain rgp1, hits give low values 0.965 | locus YDR150W, strain NUM1, hits give low values 0.975 | locus YDR159W, strain sac3, hits give low values 0.959 | locus YDR162C, strain NBP2, hits give low values 0.859 | locus YDR297W, strain sur2, hits give low values 0.983 | locus YDR318W, strain mcm21, hits give low values 0.984 | locus YDR334W, strain swr1, hits give low values 0.966 | locus YDR335W, strain msn5, hits give low values 0.989 | locus YDR388W, hits give low values 0.994 | locus YDR392W, strain spt3, hits give low values 0.937 | locus YDR502C, strain sam2, hits give low values 0.952 | locus YEL003W, strain gim4, hits give low values 0.967 | locus YEL037C, strain rad23, hits give low values 0.976 | locus YEL061C, strain CIN8 (second series), hits give low values 0.976 | locus YEL061C, strain CIN8, hits give low values 0.983 | locus YER015W, strain faa2, hits give low values 0.937 | locus YER016W, strain bim1, hits give low values 0.984 | locus YER110C, hits give low values 1 | locus YER111C, strain swi4, hits give low values 0.982 | locus YER155C, strain BEM2 (second series), hits give low values 0.949 | locus YER155C, strain BEM2, hits give low values 0.986 | locus YER167W, strain BCK2, hits give low values 0.963 | locus YFR010W, strain ubp6, hits give low values 0.956 | locus YGL078C, strain dbp3, hits give low values 0.962 | locus YGL086W, strain mad1, hits give low values 1 | locus YGL167C, strain pmr1, hits give low values 0.991 | locus YGL173C, strain kem1, hits give low values 0.957 | locus YGL227W, strain vid30, hits give low values 0.989 | locus YGL240W, strain doc1, hits give low values 0.938 | locus YGL248W, strain PDE1, hits give low values 0.965 | locus YGL253W, strain hxk2, hits give low values 0.96 | locus YGR078C, strain PAC10, hits give low values 0.93 | locus YGR135W, strain pre9, hits give low values 0.928 | locus YGR229C, strain SMI1, hits give low values 0.86 | locus YGR252W, strain gcn5, hits give low values 1.03 | locus YHR013C, strain ard1, hits give low values 1.1 | locus YHR027C, strain rpn1, hits give low values 0.955 | locus YHR030C, strain SLT2, hits give low values 0.996 and 0.877 | locus YHR079C, strain IRE1 (second series), hits give low values 0.963 | locus YHR079C, strain IRE1, hits give low values 0.918 | locus YHR094C, strain hxt1, hits give low values 1 | locus YHR129C, strain ARP1, hits give low values 0.978 | locus YHR142W, strain chs7, hits give low values 0.961 | locus YHR200W, strain rpn10, hits give low values 1 | locus YIL066C, strain RNR3, hits give low values 0.934 | locus YIL073C, strain SPO22, hits give low values 0.929 | locus YIL125W, strain kgd1, hits give low values 0.967 | locus YIR030C, strain dcg1, hits give low values 0.998 | locus YJL092W, strain hpr5, hits give low values 0.984 | locus YJL095W, strain BCK1 (second series), hits give low values 0.979 | locus YJL095W, strain BCK1, hits give low values 0.903 and 0.934 | locus YJL115W, strain asf1, hits give low values 0.983 | locus YJL129C, strain trk1, hits give low values 0.953 | locus YJL134W, strain LCB3, hits give low values 1 | locus YJL154C, strain vps35, hits give low values 0.984 | locus YJL164C, strain tpk1, hits give low values 0.95 | locus YJL166W, strain qcr8, hits give low values 0.951 | locus YJL168C, strain set2, hits give low values 0.996 | locus YJL187C, strain SWE1 (second series), hits give low values 0.886 | locus YJR043C, strain POL32, hits give low values 0.97 | locus YJR066W, strain TOR1, hits give low values 0.942
